“And” between values parts separate entries of the source, which are not always exact repeats. Equal values may be shown once. The panel holds about 83,000 compounds, 20% with a hit somewhere; the sample as a whole holds those more often.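 A percent growth of 40 corresponds to 60% growth inhibition; 0 means no net growth; -100 means all cells died. Active threshold: below 10.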 Values without a mark were called inactive. The source made the active and inactive calls.

The subject of this assay is MDA-MB-435 melanoma. As to the kind of experiment: NCI-60 one-dose screen, 48 h (100 = growth as untreated, 0 = no growth, -100 = all killed). The settings on record: 10 µM unless noted.
Consider `CCOC(=O)C1C(C=C(C)C)C1(C)C` (configuration not stated), for which the growth is 102%. Turning to `O=C/C=C/c1ccco1`, the growth was 106%. The figure for `Cn1cc(-c2csc(-c3cn(CCCCN4CCOCC4)c4ccc(F)cc34)n2)c2cccnc21` is 38.1%; for `CC(=O)Nc1nc2c(s1)C1=CC[C@H]3[C@@H]4CC[C@H](OC(C)=O)[C@@]4(C)CC[C@@H]3[C@@]1(C)CC2` it is 4.51% (active); for `C[C@]12CC[C@H](O)C[C@@H]1CC[C@@H]1[C@@H]2CC[C@]2(C)OC(=O)CC[C@@H]12` it is 102%. For `C[C@]12CCc3sc(Nc4ccc(O)cc4)nc3C1=CC[C@@H]1[C@@H]2CC[C@]2(C)C(=O)CC[C@@H]12` the value was 35.3%; for `O=C(O)C(Br)CBr` (configuration not stated), 103%; for `Cc1cc[c-]cc1.Fc1c[c-]c(-c2ccccn2)c(F)c1.N#CCC[PH+](CCC#N)c1ccccc1.[Pt+2]`, 30.9%. The figure for `O=P(O)(Nc1ccccc1)Nc1ccccc1` is 88.5%; for `Cc1cc(N(CCCl)CCCl)ccc1C=Nc1ccc(-c2csc(-c3ccccc3)n2)cc1` it is 95.2%; for `Oc1ccccc1C=NCCN=Cc1ccccc1O` it is 108%.

With `COC12CC3(C)C(C4=CC(=O)OC4)CCC3(O)C3CCC4=CC(=O)CCC4(CO1)C32` (configuration not stated), the growth is 106%. For `CC12CCC3C(CCC4CC(O)CCC43C)C1CCC2=O` (configuration not stated) the value was 97.7%. For `COc1cc(-c2ccc(N)c(OC)c2)ccc1N` the value was 107%; for `COc1ccn(C)c(=O)c1C#N`, 107%. The figure for `CCCCCCCCCCCCCCCC[N+](C)(C)Cc1ccccc1` is -58.7% (active) and -87.5% (active); for `Cc1nc2ccccc2c(=O)n1-c1ccccc1F` it is 102%. In the case of `C[C@]12CC[C@H]3[C@@H](C[C@@H]4SC(Nc5ccccc5)=N[C@@]45C/C(=N/O)CC[C@]35C)[C@@H]1CCC2=O`, the growth is 51.6%. The figure for `N#CCN(CC#N)[N+](=O)[O-]` is 108%; for `O=C(O)c1ccccc1N(CCO)CCCl` it is 112%. With `O=[N+]([O-])c1cc(Cl)c(Cl)cc1Cl`, the growth is 101% and 107%. For `CN1[C@@H](CC(=O)c2ccccc2)CCC[C@H]1CC(=O)c1ccccc1` the value was 97.5%.

For `O=Cc1cn(Cc2ccccc2)c2ccccc12`, the growth is 125%.

Turning to `OCCN=Cc1c[nH]c2ccccc12`, the growth is 103%.

For the molecule `C=CC[PH+](c1ccccc1)c1ccccc1.C=CC[PH+](c1ccccc1)c1ccccc1.[Pt+2].[S-]c1nc2ccccc2[nH]1.[S-]c1nc2ccccc2[nH]1`, the growth is -50.5% (active).

In the case of `O=NN1CCCCC1`, the growth is 118%.

With `COC(=O)C1=CCCN(C)C1`, the growth is 98.9% and 96.1%. On to `CC[C@H](C)[C@H](NC(=O)[C@H]1CCCCN1C)C(=O)N(C)[C@H](C[C@@H](OC(C)=O)c1cccc(C(=O)N[C@@H](Cc2ccccc2)C[C@H](C)C(=O)OC)n1)C(C)C`, for which the growth was -29.2% (active). For `CC1(C)CN=C(NN=C(/C=C/c2ccc(C(F)(F)F)cc2)/C=C/c2ccc(C(F)(F)F)cc2)NC1` the value was -83.6% (active); for `Cc1ccc(P(=O)(O)O)cc1`, 107%. For `Nc1ccc2c(c1)Cc1cc(N)ccc1-2` the value was 91.8%; for `N#CCCc1ccccc1`, 104%. The figure for `CNC(=O)O/N=C(\SC)C(=O)N(C)C` is 116%. For the molecule `CCC1(CCSC#N)C(=O)NC(=O)NC1=O`, the growth was 106%. For `Oc1ccccc1C=NCCN=Cc1ccccc1O.[Fe]` the value was 31.1%.

As for `CCCCCCCCCCCCCCCC[N+](C)(C)C`, the growth is -70.1% (active) and 7.38% (active). For `C[N+]1(C)CCCC1c1cccnc1` (configuration not stated) the value was 108%.

Values taken from PubChem BioAssay (NCI).
